In PubChem BioAssay AID651791 (National Center for Advancing Translational Sciences (NCATS), 2012):
Inconclusive results are not listed. Calls of active or inactive are those of the source. Calls come from the whole dose curve; as a rule, active = well fitted inhibition curve with a large enough effect; inconclusive = small, poorly fitted or top-dose-only effect; inactive = no such curve, though single readings can be large or run the other way.

Assay: InCell qHTS Assay for Inhibitors of the mTORC1 Signaling Pathway in MEF (Tsc2-/-, p53-/-) Cells: Hit Validation;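 note: phospho-S6 Ser235/236 signal normalized to propidium iodide cell count per well; nearly all actives have a fitted effect of over 75% in size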
Conditions: phospho-rpS6 immunofluorescence, 24 h; activity change, negative = inhibition: at 38.3 µM (top of the series)
Potency is the fitted concentration of half-maximal effect.

`CC(C)OCCCn1c(=O)c2ccccc2n2c(-c3ccc(F)cc3)nnc12` and `COc1ccccc1CNC(=O)CCCn1c(=O)c2cccn2c2ccccc21` are the same in activity change, negative = inhibition: -100% for the first, -100% for the second.

`Cc1ccc(NC(=O)c2c(C)oc3ccc(O)c(CN(C)Cc4ccccc4)c23)c(C)c1` and `CCc1cccc(NC(=O)c2oc3ccc4c(c3c2C)C(=O)CC(C)(C)O4)c1` are the same in activity change, negative = inhibition: -100% for the first, -100% for the second.

Compared with `Cc1n[nH]c(C)c1S(=O)(=O)N(CC(=O)Nc1ccc(C(F)(F)F)cc1)c1ccc(C(C)C)cc1`, `COc1ccc(C(C(=O)Nc2ccc(C(C)C)cc2)N(C)C(=O)Cc2cccs2)cc1` (configuration not stated) is lower in activity change, negative = inhibition: -23.7% for the first, -100% for the second.

`COc1ccc(OCc2nc3c4c(-c5ccccc5)c(-c5ccccc5)oc4ncn3n2)cc1` and `CCOc1ccc(/C=C/c2nc3ccccc3n2S(=O)(=O)c2cccc(Cl)c2)cc1` are the same in activity change, negative = inhibition: -100% for the first, -100% for the second.

`CCOc1ccc(CCNC(=O)CCc2c(C)nc3cc(-c4ccccc4OC)nn3c2C)cc1` and `COc1ccc(CCN2C(=O)c3[nH]nc(-c4ccccc4O)c3C2c2ccc(OC)c(OC)c2)cc1` (configuration not stated) are the same in activity change, negative = inhibition: -100% for the first, -100% for the second.

`CCCCNC(=O)CSc1nc2nc(C)c(Cc3ccccc3C)c(C)n2n1` and `COc1ccc(NC(=O)CSc2nc3ccccc3nc2N2CCC(C)CC2)cc1` are the same in activity change, negative = inhibition: -100% for the first, -100% for the second.

Compared with `CCC(=O)C1=C(c2ccc(F)cc2)N(C(=O)CC)n2cnnc2S1`, `CCOC(=O)c1[nH]c2ccccc2c1NC(=O)c1ccccc1OCC` is lower in activity change, negative = inhibition: -21.8% for the first, -100% for the second.

`COc1ccc(Nc2nc(N)c3cc(OC)c(OC)cc3n2)cc1` and `COc1ccc(C(=O)N2CCN(C(=O)COc3ccc(Br)cc3)CC2)cc1OC` are the same in activity change, negative = inhibition: -100% for the first, -100% for the second.

Compared with `O=C(CC(NCc1cccnc1)C(=O)O)Nc1ccc(O)cc1` (configuration not stated), `CC(=O)Nc1cccc(NC(=O)C(=O)NCCc2sc(-c3ccccc3)nc2C)c1` is higher in activity change, negative = inhibition: -100% for the first, -9.58% for the second.

`CC(C(=O)NCc1cccc(Br)c1)n1ncn2cccc2c1=O` (configuration not stated) and `Cc1cccc(-n2cnc3cc(C(=O)NC4CCCCCC4)ccc32)c1` are the same in activity change, negative = inhibition: -100% for the first, -100% for the second.

`CCCn1c2ccc(C)cc2c2nnc(SCCN3CCCCC3)nc21` and `COc1ccc(OCC(O)Cn2c(=N)n(CCN3CCCCC3)c3ccccc32)cc1` (configuration not stated) are the same in activity change, negative = inhibition: -100% for the first, -100% for the second.

`CCOC(=O)N1CCN(Cc2nc3cc(NC(C)=O)ccc3n2C(C)C)CC1` and `CCOC(=O)C1=C(CN2CCN(c3cc(C)ccc3C)CC2)NC(=O)NC1c1ccc(Cl)cc1` (configuration not stated) are the same in activity change, negative = inhibition: -100% for the first, -100% for the second.

First: CN(C)c1ccc(Nc2nc3ccccc3n3nnnc23)cc1
Second: Cc1cccc(Nc2nnc(-c3ccc(C)c(S(=O)(=O)N4CCN(C)CC4)c3)c3ccccc23)c1
The activity change, negative = inhibition of the first is higher: -0.0295% for the first, -100% for the second.

`CCc1ccc(CN(Cc2ccco2)C(=O)c2cc(-c3ccc(C)c(F)c3)on2)cc1` and `CC1CCCN(CCCNC(=O)c2ccc3c(c2)N(Cc2ccc(Cl)cc2)C(=O)c2ccccc2S3(=O)=O)C1` (configuration not stated) are the same in activity change, negative = inhibition: -100% for the first, -100% for the second.

First: N#Cc1ccc(-c2cccs2)nc1SCc1c(F)cccc1Cl
Second: CCCSc1oc(-c2ccco2)nc1S(=O)(=O)c1ccc(Br)cc1
The activity change, negative = inhibition of the first is higher: -16.8% for the first, -100% for the second.

`O=C(Nc1cccc(C(F)(F)F)c1)c1cnn(-c2cccc(F)c2)c1C1CCNCC1` and `CCC1=Nc2cc(C(=O)NC3CCCC3)ccc2Sc2ccc(Cl)cc21` are the same in activity change, negative = inhibition: -100% for the first, -100% for the second.

`Cc1ccc(S(=O)(=O)c2nnn3c2nc(NC2CCCCC2)c2sccc23)cc1C` gave an activity change, negative = inhibition of -100%.

With `CCS(=O)(=O)c1ncc(Cl)c(C(=O)Nc2ccc(S(=O)(=O)N(C)c3ccccc3)cc2)n1` the Potency was 1.85 µM (active).
For `Cc1ccc(CN2C(=O)C(=O)c3cc(Br)cc(C)c32)cc1`, the Potency was 18.5 µM (active).
In the case of `Cc1cccc(NC(=O)c2nc(S(C)(=O)=O)ncc2Cl)c1`, the Potency is reported as 5.21 µM (active).
In the case of `CCCCS(=O)(=O)c1oc(-c2ccc(F)cc2)nc1S(=O)(=O)c1ccc(C)cc1`, the Potency is reported as 5.85 µM (active).
